# Compound activity (PubChem)
# BAZ2B inh: blocks human BAZ2B. Q9UIF8. AlphaScreen BAZ2B-H3K14Ac peptide displacement. Potency, µM (series often up to 114 µM), without a hit: at the top dose activity change, negative = inhibition, most hits filed as inhibitors. hit rate 4.4% among 360,000. AID 504333; further: on the % scale 0 is the no-effect control and ±100 the full control effect; nearly all actives have a fitted effect of over 60% in size
#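 Compounds, titrated to a top concentration of 110 uM, were incubated 30 min at room temperature with preformed BAZ2B/acetyl-K14 H3 peptide complex (50 nM each). Proximity signal was measured by AlphaScreen after 20 min with beads.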
# PLK1 PBD block: blocks phosphopeptide binding to human PLK1 polo-box domain; P53350; Plk1 PBD binding of FITC phosphopeptide, fluorescence polarization; Potency, µM, inactives show max response, negative = inhibition, hits mostly inhibitors; hit rate 2.8% among 360,000; AID 720504; further: series mostly up to about 57 µM; on the % scale 0 is the no-effect control and ±100 the full control effect; nearly all actives have a fitted effect of over 65% in size
# G9a block: blocks human histone lysine methyltransferase G9a. AID 504332. hit rate 8.8% among 350,000. Potency, µM (doses to about 102 µM), without a hit: at the highest dose activity, negative = inhibition, actives largely listed as inhibitors. G9a H3K9 monomethylation, AlphaScreen, 2 h; further: on the % scale 0 is the no-effect control and ±100 the full control effect; nearly all actives have a fitted effect of over 75% in size
# Target sequence (Q96KQ7 913-1193 limits assumed): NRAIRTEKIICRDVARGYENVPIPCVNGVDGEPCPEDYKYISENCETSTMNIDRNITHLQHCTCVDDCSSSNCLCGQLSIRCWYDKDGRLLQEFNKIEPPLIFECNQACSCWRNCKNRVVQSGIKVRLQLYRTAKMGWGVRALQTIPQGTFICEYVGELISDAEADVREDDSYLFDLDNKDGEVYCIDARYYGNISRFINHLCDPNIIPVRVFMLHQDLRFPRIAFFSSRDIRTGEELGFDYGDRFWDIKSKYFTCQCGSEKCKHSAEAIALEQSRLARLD
#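 Chemiluminescent proximity detection of H3K9 monomethylation, read after 10 min bead incubation in the dark. Reaction: 20 nM G9a, 500 nM biotin-H3K9 peptide, 20 uM SAM cofactor, 2 h, room temperature, following 15 min enzyme-compound preincubation.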
# JMJD2A Tudor inh: blocks the human JMJD2A Tudor domain | Potency, µM (top dose mostly 114 µM), inactives show at the top dose activity change, negative = inhibition, hits mostly inhibitors | hit rate 4.4% among 390,000 | O75164 | AID 504339 | AlphaScreen JMJD2A-Tudor / H3K4me3 peptide binding; further: on the % scale 0 is the no-effect control and ±100 the full control effect; nearly all actives have a fitted effect of over 50% in size
# HP1b chromo inh: blocks HP1-beta chromodomain binding to methylated histone tails; Potency, µM (highest dose often 114 µM), for inactives: at the top dose activity change, negative = inhibition, hits mostly inhibitors; hit rate 0.56% among 390,000; P83916; AlphaScreen HP1-beta / biotin-H3K9me3 peptide binding; further: nearly all actives have a fitted effect of over 70% in size
# Target sequence (P83916 whole entry, looked up): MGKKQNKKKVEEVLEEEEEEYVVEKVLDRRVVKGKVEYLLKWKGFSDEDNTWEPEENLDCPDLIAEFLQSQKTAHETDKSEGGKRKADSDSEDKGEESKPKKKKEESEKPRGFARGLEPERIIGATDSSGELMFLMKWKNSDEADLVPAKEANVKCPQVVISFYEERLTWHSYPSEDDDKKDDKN
#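 AlphaScreen: HP1-beta (50 nM) preformed 30 min with biotin-H3(1-18)K9me3 peptide (50 nM) in PBS pH 7.4, 0.01% Tween-20. Compound added for 30 min at RT, then streptavidin donor/nickel chelate acceptor beads (10 ug/mL) for 30 min.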
# ALOX12 inh: blocks human arachidonate 12S-lipoxygenase | P18054 | purified 12hLO, xylenol orange hydroperoxide absorbance | Potency, µM (series often up to 108 µM), for the others: top-dose activity change, negative = inhibition, usual class: inhibitors | hit rate 1.1% among 580,000 | AID 1671190; further: on the % scale 0 is the no-effect control and ±100 the full control effect
#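 Purified human 12hLO at 150 nM in 25 mM Hepes, 0.01% Triton X-100, pH 7.0, preincubated 15 min at room temperature with compound. Reaction started with 40 uM arachidonic acid, 30 min at room temperature. Hydroperoxide measured by Fe-xylenol orange, 573/405 nm absorbance ratio.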
# * = called active by the depositor; ? = inconclusive; / = no result given; [ ] = dose if it differs, or a comment. The list is not random: actives were taken first. Their share in the collection is about 9%. The call rests on the fitted dose curve; in most records, active means well fitted curve in the direction sought with a large enough effect; inconclusive means small, poorly fitted or top-dose-only effect, or another doubt; inactive means no such curve, though single readings can be large; an effect the other way counts as inactive or inconclusive. Potency means the concentration at half of the fitted maximal effect.
SMILES,BAZ2B inh,PLK1 PBD block,G9a block,JMJD2A Tudor inh,HP1b chromo inh,ALOX12 inh
CC(c1ccccc1)N1C(=O)CC(Sc2ncccc2C(=O)O)C1=O (configuration not stated),3.1%,-8.5%,22.4µM*,-15.7%,31.7%,-19.3%
CN(C)[C@H]1C(=O)C(C(=O)NCN2CCCC2)=C(O)[C@]2(O)C(=O)C3=C(O)c4c(O)cccc4[C@@](C)(O)[C@H]3C[C@@H]12,/,/,7.94µM*,/,/,/
Cc1ccc(S(=O)(=O)Cc2noc([C@@H]3C[C@@H](O)CN3C3CCOCC3)n2)cc1,/,/,/,/,/,15.5%[176 µM]
O=C(Nc1ncnc2c1CCC2)C12CC3CC(CC(C3)C1)C2,6.5%[57.1 µM],-10.0%,8.4%,-3.1%,10.6%,1.5%[57.4 µM]
CCOC(=O)c1c(NC(=O)CCCC(=O)O)sc2c1CCC2,-22.3%,-10.2%,19.8%[12.7 µM],-15.5%,-16.4%,?
Cc1ccc(C2C(C#N)=C(N)N(c3cccnc3)C3=C2C(=O)CCC3)s1 (configuration not stated),?,?,39.8µM*,-31.6%,49.0%,?
O=C(Nc1ccc(F)cc1Cl)n1ncc2cc(Cl)ccc21,-8.6%,/,-7.9%[59 µM],-6.6%,13.4%,-22.4%
COc1cccc(CNC(=O)c2nnn(CC(=O)Nc3ccc(C)c(C)c3)c2N)c1,5.9%,3.0%,22.8%[59 µM],-15.3%,27.9%,-24.7%
COC(=O)c1cc(=O)nc(NN=Cc2ccc(OC)cc2)s1,/,-8.6%,/,/,/,/
CC(C)c1nc(CNC(=O)CC2C(=O)NCCN2Cc2ccc(F)cc2Cl)cs1 (configuration not stated),-13.0%,-26.5%,/,-29.5%,36.1%,?
O=C1OC(CN(Cc2ccccc2)Cc2ccccc2)CN1N=Cc1ccc([N+](=O)[O-])o1 (configuration not stated),/,-18.3%,/,-14.5%,-12.5%,12.6µM*
COc1cc(Cl)cc(NC(=O)CCN2CCN(C)CC2)c1,-5.8%,-0.7%,50.1µM*,-16.4%,23.6%,-42.5%
Cc1nc(C/C(=N\N)c2ccc(O)cc2O)cs1,-22.0%,-25.1%,31.6µM*,-17.3%,7.8%,9.1%
COc1ccc(C2=NOC(Cn3nc(C(=O)NCc4ccccc4OC)cc3-c3ccccc3)C2)cc1 (configuration not stated),-3.7%,-3.7%,-7.1%[2.33 µM],-17.4%,11.7%,-8.2%
N/N=C(\Cc1cscn1)c1ccc(O)cc1O,-13.8%,6.2%,10µM*,-14.4%,36.2%,15.9%
Cn1c(SCc2cccc([N+](=O)[O-])c2)nc2c(c1=O)SCC2,70.8µM*,-8.9%,?,56.2µM*,-15.1%,-4.5%
CCCCN1C(=O)CC(Sc2ncccc2C(=O)O)C1=O (configuration not stated),-21.4%,-8.9%,-6.8%,0.7%,43.8%,?
CC(=O)O/N=C(/c1nonc1N)N(C)C,-0.6%,-5.1%,/,-11.4%,32.5%,5.6%
CCC(Nc1ccc(OC)cc1)C(=O)N/N=C/c1ccc([N+](=O)[O-])cc1 (configuration not stated),44.7µM*,-4.5%,?,?,-19.8%,2.2%
O=C(Nc1cc(S(=O)(=O)N2CCOCC2)ccc1N1CCOCC1)c1ccc(Cl)nc1,0.6%,29.9µM*,4.3%[12.7 µM],-12.5%[11.4 µM],-2.4%,14.4%
COC(=O)N1CCN(c2ccc(C)c(C)c2)CC1,-18.9%,/,-35.3%,/,/,/
COc1ccc(CC(=O)NCc2nnc(SCc3ccc([N+](=O)[O-])cc3)n2C)cc1,-13.0%,5.5%,12.9%,-14.7%,17.5%,-15.0%
NC(=S)n1[nH]c(-c2ccc([N+](=O)[O-])cc2)c(N=Nc2cccc(Cl)c2)c1=O,?,?,35.5µM*,39.8µM*,-18.3%,?
Cc1cc(C)cc(-n2ccnc2SCC(=O)Nc2cccc3ccccc23)c1,7.08µM*,/,12.6µM*,22.4µM*,?,-19.8%
COCCNC(=O)CCn1c(=O)c2cc(OC)c(OC)cc2n(CC(=O)Nc2ccccc2C)c1=O,3.8%,/,0.4%[59 µM],-17.4%,15.8%,-43.0%
